Results on 26 molecules are retold here after PubChem BioAssay (NCI).

Molecules are shown by their SMILES. The panel holds about 83,000 compounds, 20% with a hit somewhere; the sample as a whole holds those more often.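 Interpretation: 100, growth as untreated; towards 0, rising growth inhibition; 0, no net growth; 0 to -100, cell death. Compounds scoring below 10 were considered active.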 Activity calls are given as the source filed them.

One test concerns NCI/ADR-RES ovarian. Nature of the test: NCI-60 one-dose screen, 48 h (100 = growth as untreated, 0 = no growth, -100 = all killed). Conditions: 10 µM unless noted.
With `COc1ccc(-c2nc(SCC(C)C)nc(N/N=C\c3cccc([N+](=O)[O-])c3)c2C#N)cc1`, the growth is 51.5% (inactive). In the case of `C=C1C(=O)O[C@@H]2C[C@@H](C)CCC(=O)[C@](C)(OC(C)=O)C[C@H](OC(=O)/C(C)=C\C)[C@@H]12`, the growth is 97.2% (inactive).

In the case of `C=C1C(=O)O[C@@H]2C[C@@H](C)/C=C\C(=O)[C@](C)(OC(C)=O)C[C@H](OC(=O)/C(C)=C\C)[C@@H]12`, the growth was 10.5% (inactive).

Take `CCCCCCNC(=O)Oc1ccc(/C(=C(/C)c2ccc(OC)cc2)c2ccc(OCCN3CCCC3)cc2)cc1`: the growth was 77% (inactive). On to `CN(C)c1ccc(/C=N/Nc2nc(N/N=C/c3ccc(N(C)C)cc3)nc(N3CCOCC3)n2)cc1`, for which the growth was 99.8% (inactive).

Turning to `COc1ccc(-c2oc3cc(O)cc(O)c3c(=O)c2OC)cc1O`, the growth is 15.4% (inactive).

A further test has as its system T-47D breast. The test is described as above. Conditions: 10 µM unless noted.
Turning to `CC(C)Sc1nc(NC2CC2)c(C#N)c(-c2ccccc2)n1`, the growth was 83.5% (inactive).

`O=C1/C(=C/c2ccc([N+](=O)[O-])cc2)SC(=Nc2ccccc2)N1Nc1ccccc1`: the growth was 56.2% (inactive).

With `CC1OC(O[C@@H]2[C@H](O)C(CO)OC(O[C@H]3COC(O[C@H]4CC[C@]5(C)[C@H]6CC[C@]78OC[C@@]9(CCC(C)(C)C[C@H]97)[C@H](O)C[C@@]8(C)[C@]6(C)CC[C@H]5C4(C)C)[C@@H](OC4OC(CO)[C@@H](O)[C@@H](O)[C@@H]4O)[C@@H]3O)[C@H]2OC2OC[C@@H](O)[C@@H](O)[C@@H]2O)[C@@H](O)[C@@H](O)[C@H]1O` (stereo not given in full), the growth was -54.6% (active).

Regarding `O=C1NC(=O)c2c1c1c3ccccc3ccc1c1[nH]c3ccccc3c21`, the growth was 11.8% (inactive).

As for `COc1ccc(-c2ccc3c4c(cccc24)C(=O)N(N2C(=O)c4cccc5cccc(c45)C2=O)C3=O)cc1`, the growth was 98% (inactive). Turning to `COc1cc(CNC(=O)/C=C/c2ccccc2)ccc1OCC(=O)NO`, the growth is 99.6% (inactive). Same read-out and setting: the same measure for `NS(=O)(=O)c1ccc(Nc2nc(N/N=C/c3ccc(F)cc3)nc(Nc3ccccc3)n2)cc1`: 20.7% (inactive). As to `C=C1C(=O)O[C@@H]2C[C@@H](C)[C@H](OC)CC(=O)[C@](C)(OC(C)=O)C[C@H](OC(=O)/C(C)=C\C)[C@@H]12`, the growth is 46.9% (inactive). In the case of `O=C(c1ccc(O)cc1)[C@@H]1[C@@H]2CCCN2[C@@]2(C(=O)N(C(=O)c3ccc(F)cc3)c3ccccc32)[C@H]1c1ccc(F)cc1`, the growth is 89% (inactive). Consider `Cc1ccc(Cc2cnc(NC(=O)/C(C#N)=C/c3ccc(-c4ccc(Cl)cc4)o3)s2)cc1`, for which the growth was 64.7% (inactive). Same read-out and setting: the same measure for `C=C(C)C(=O)O[C@H]1C[C@@]2(C)OC(=CC2=O)/C(C)=C\[C@H]2OC(=O)C(=C)[C@H]12`: -0.517% (active); for `CCN(CC)CCN1C(=O)c2c(c3c4cc(Br)ccc4[nH]c3c3ccc4ccccc4c23)C1=O`: -34.5% (active); for `O=C1c2c(c3c4cccnc4[nH]c3c3ccc4ccccc4c23)C(=O)N1CCN1CCOCC1`: 65.5% (inactive). On to `O=c1[nH]c(CCl)nc2c1cnn2-c1ccccc1`, for which the growth was 95.2% (inactive). Consider `C=C1C(=O)O[C@@H]2/C=C(/C)C3=CC(=O)[C@@](C)(C[C@H](OC(=O)/C(C)=C\C)[C@@H]12)O3`, for which the growth was -17.4% (active). Take `COc1ccc(/C=N\NC(=O)c2ccc3nc(-c4ccc(Br)cc4)[nH]c3c2)cc1`: the growth was 55.8% (inactive). With `COc1cc(/C=N/n2cnc3oc(-c4ccccc4)cc3c2=N)cc(CN2CCCC2)c1O`, the growth was 93.3% (inactive). For `CCOC(=O)c1c(NCC(=O)Nc2cccc(Cl)c2)sc2c1CCCC2`, the growth was 63.4% (inactive).

Regarding `Cc1ccc(-c2csc(N/N=C/c3nc4ccccc4n3C3CC3)n2)cc1`, the growth is -50.9% (active). With `C#C[C@]1(O)CC[C@H]2[C@@H]3CC=C4c5sc(Nc6cccc(C)n6)nc5CC[C@]4(C)[C@H]3CC[C@@]21C`, the growth was 37.7% (inactive). Still for that read-out and setting: the same measure for `COc1ccc(-c2nc(SCC(C)C)nc(N/N=C\c3cccc([N+](=O)[O-])c3)c2C#N)cc1`: 64% (inactive); for `C=C1C(=O)O[C@@H]2C[C@@H](C)CCC(=O)[C@](C)(OC(C)=O)C[C@H](OC(=O)/C(C)=C\C)[C@@H]12`: 39% (inactive); for `C=C1C(=O)O[C@@H]2C[C@@H](C)/C=C\C(=O)[C@](C)(OC(C)=O)C[C@H](OC(=O)/C(C)=C\C)[C@@H]12`: -72.8% (active). On to `COc1ccc(-c2oc3cc(O)cc(O)c3c(=O)c2OC)cc1O`, for which the growth was 22.6% (inactive).
